Cycloheximide cs = affects cycloheximide protein synthesis inhibition readout, counter-screen; AID 2314; cell reporter, cycloheximide protein synthesis inhibition counterscreen; 300,000 compounds, 12% hits; max response, %; in the data active = max response mostly above about 13%, no sharp cut-off; inactive = mostly below about 14%; also: read at 38.3 µM for the half of the compounds with a filed dose
Shiga toxin inh = blocks Shiga toxin action in Vero cells. Vero cells, Shiga toxin protein synthesis inhibition reporter. 290,000 compounds, 9.2% hits. inhibition, % at 38.7 µM; in the data active = inhibition mostly above about 28%, no sharp cut-off; inactive = mostly below about 43%
Sm TGR block = S. mansoni TGR enzyme inhibition; Q962Y6; purified TGR, DTNB reduction, TNB absorbance 405 nm; Potency, µM (series often up to 114 µM), actives largely listed as inhibitors; 360,000 compounds, 3% hits; AID 485364; active = well fitted inhibition curve with a large enough effect; inconclusive = small, poorly fitted or top-dose-only effect; inactive = no such curve, though single readings can be large or run the other way; also: nearly all actives have a fitted effect of over 60% in size
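First, TGR (20 nM dispensed) and NADPH were mixed with compound. Second, a 15 min room-temperature incubation followed. Third, further NADPH and then DTNB were added to start the reaction. Finally, TNB absorbance was monitored kinetically.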
FMDV antiviral = foot and mouth disease virus antiviral activity; FMDV antiviral cell-based qHTS; 410,000 compounds, 1.2% hits; AID 1159524; Potency, µM (top dose mostly 57.9 µM), actives largely listed as inhibitors; calls by dose curve; tested in HEK293T cells; also: read-out not given here; nearly all actives have a fitted effect of over 45% in size
Each line names hits and unclear results; the compound was inactive in the other large screens. Sampled rows, rich in hits. Any-hit rate of the full collection: about 12%.

c1coc(-c2nnc(-c3ccco3)nn2)c1	Cycloheximide cs 47, Shiga toxin inh 43, Sm TGR block 4µM
Cc1ccc(NC(CC(=O)c2ccccc2)C(=O)O)cc1Cl (stereo not given)	Cycloheximide cs 41, Shiga toxin inh 71, Sm TGR block 0.79µM
COc1cccc(C(=O)Nc2cccc(OCC(=O)O)c2)c1	none
Cc1cc(C)c2c(n1)nn1c(C)c(CCC(=O)Nc3ccc(C)c(Cl)c3)c(C)nc21	none (no result: Cycloheximide cs, Shiga toxin inh)
CCSc1nnc(-c2ccncc2)o1	none
COc1ccc2c(c1)CCc1c(C(=O)N3CCCCCC3)noc1-2	Cycloheximide cs 46, Shiga toxin inh 114, Sm TGR block inconclusive
COc1ccc(-c2nc(CN3CCN(C(=O)c4ccco4)CC3)c(C)o2)cc1OC	Sm TGR block 28µM
CC1=C(/C=C/C(C)=C\C=C\C(C)=C\C(=O)O)C(C)(C)CCC1	none (no result: Sm TGR block)
C=CCn1c(=N)n(CC(=O)OC)c2ccccc21	none
O=C(Nc1cnccn1)c1csc2ccccc12	Cycloheximide cs 27.1, Shiga toxin inh 111.2
CN(Cc1cc(=O)n2ccsc2n1)C1CCCCC1	Sm TGR block 32µM
O=C(CN1CCOCC1)Nc1nc(-c2ccc3c(c2)CCN3S(=O)(=O)c2ccccc2)cs1	FMDV antiviral 22µM
CCOc1ccc(C(=O)c2cn(CC(=O)Nc3ccc4c(c3)OCO4)c3ccc(OC)cc3c2=O)cc1	none (no result: Cycloheximide cs, Shiga toxin inh)
Cc1c(OCC(=O)N(C)c2ccccc2)ccc2c3c(c(=O)oc12)CCC3	Cycloheximide cs 24, Shiga toxin inh 74
COc1ccc(Nc2cnn(-c3nc4ccccc4s3)c(=O)c2Cl)cc1	Cycloheximide cs 48, Shiga toxin inh 76, Sm TGR block 1.3µM
Cc1nn(C)cc1/C=N\NC(=O)c1csc2c1CCCC2	Cycloheximide cs 65, Shiga toxin inh 65
COc1ccc(CNC(=O)c2sc3nc4n(c(=O)c3c2C)CCCC4)cc1	Sm TGR block inconclusive (no result: Cycloheximide cs, Shiga toxin inh)
Cn1c(=O)c(C(=O)CCl)c(N)n(CC2CC2)c1=O	Sm TGR block 14.1µM, FMDV antiviral inconclusive
COc1ccc(N(C)S(=O)(=O)c2cccc(C(=O)Nc3ccc4c(c3)OCCO4)c2)cc1	none
CCOC(=O)c1ccc(N=C2NC(=O)CS2)cc1	Sm TGR block inconclusive
COc1cccc(C(=O)NNC(=O)c2cccnc2)c1	none
CCOc1ccc(N/C=C/C(=O)c2ccc(OC)cc2)c([N+](=O)[O-])c1	Cycloheximide cs 39, Shiga toxin inh 132 (no result: FMDV antiviral)
COc1cccc(NC(=O)COC(=O)C2C3CC4OC(=O)C2C4C3)c1 (stereo not given)	Cycloheximide cs 20.9
Cc1ccc(CSc2ncc(Cl)c(C(=O)Oc3ccc(F)cc3)n2)cc1	none (no result: Cycloheximide cs, Shiga toxin inh)
CCOc1ccc(-n2c(SCc3nc(-c4ccc(OC)cc4)no3)nnc2-c2ccncc2)cc1	FMDV antiviral inconclusive (no result: Cycloheximide cs, Shiga toxin inh)
COc1cccc(-c2nc(S(=O)(=O)c3ccc(C)cc3)c(N3CCCCC3)o2)c1	none (no result: Cycloheximide cs, Shiga toxin inh)
O=C(N/N=C/c1cccc(O)c1)c1ccc(COc2ccc3c(c2)CCC3)o1	Cycloheximide cs 34.8, Shiga toxin inh 56.9, FMDV antiviral inconclusive
CCSc1ccc(C(=O)Nc2cccc(C)n2)cc1[N+](=O)[O-]	Cycloheximide cs 10.0, Shiga toxin inh 23
CC(/C=N/NC(=O)c1cc(-c2ccccc2)nc2ccccc12)=C\c1ccco1	none
CSc1ncccc1C(=O)NCC1Cc2cc(-c3cnccn3)cc(Cl)c2O1 (stereo not given)	none (no result: Cycloheximide cs, Shiga toxin inh, Sm TGR block)
Cc1ccc(C(C)C)c(OCc2nn(CC(=O)c3ccc(Cl)cc3)c3[n+]2CCCCC3)c1	FMDV antiviral 32µM
CC(C)(C)C1CCc2c(sc(NC(=O)c3cccs3)c2C(N)=O)C1 (stereo not given)	Cycloheximide cs 32, Shiga toxin inh 63
Cc1cc(N2CCCCC2)nc(SCC(=O)c2ccccc2)n1	Cycloheximide cs 34, Shiga toxin inh 73
CCN(CC)c1ccc2nc3c4ccccc4c(=O)cc-3oc2c1	Cycloheximide cs 52, Shiga toxin inh 65, FMDV antiviral inconclusive
CCOC(=O)C1CCN(C(=O)c2ccc3c(c2)N=C(CC)c2cc(C)ccc2S3)CC1	none (no result: Cycloheximide cs, Shiga toxin inh)
CCOC(=O)c1ccc(C(=O)OCC)c(NC(=S)Nc2ccc([N+](=O)[O-])cc2OC)c1	Cycloheximide cs 69.1, Shiga toxin inh 66.8
COc1ccc(NC(=O)c2cc(F)cc(F)c2)cc1Cl	Cycloheximide cs 27, Shiga toxin inh 82
COC(=O)c1ccc(NC(=O)c2cccc(C)c2[N+](=O)[O-])cc1	Cycloheximide cs 21.6
O=C(Nc1ccc(Cl)c(Cl)c1)c1ccc(Cn2cc(Cl)cn2)cc1	Cycloheximide cs 31.9, Shiga toxin inh active
COc1ccccc1C(C#N)N1N=C(C)CC1c1ccccc1 (stereo not given)	none
O=C(Nc1ccccc1)c1cc2n(n1)C(C(F)(F)F)CC(C1CC1)N2 (stereo not given)	Cycloheximide cs 36, Shiga toxin inh 58
CCOc1ccccc1NC(=O)CCc1c(C)nc2c(c(C)nn2-c2ccccc2)c1C	FMDV antiviral inconclusive (no result: Cycloheximide cs, Shiga toxin inh)
COc1ccc(N2C(=O)C(Cl)=C(N3CCCC3)C2=O)cc1	none
O=C(O)c1ccc(-n2[nH]c3c(c2=O)CCCC3)cc1	Sm TGR block 35.5µM
CCc1ccccc1NC(=O)CCC(=O)N1CC(C)Oc2ccc(C)cc21 (stereo not given)	none (no result: Cycloheximide cs, Shiga toxin inh)
CC(C)N1C(=O)CCC1C(=O)NCc1cccs1 (stereo not given)	Cycloheximide cs 43
CC(C)(C)Nc1nc2ccc([N+](=O)[O-])cc2o1	Cycloheximide cs 19
O=C1CC(N2CCC(O)CC2)C(=O)N1c1ccc(Br)cc1 (stereo not given)	Sm TGR block 56µM
CCn1cc(C(=O)NCCc2ccccc2)c(=O)c2cc(S(=O)(=O)N(C)C3CCCCC3)ccc21	none (no result: Cycloheximide cs, Shiga toxin inh)
COC(=O)c1ccc(NC(=O)c2c(NCc3cccc(F)c3)sc3c2CCCC3)cc1	Sm TGR block inconclusive (no result: Cycloheximide cs, Shiga toxin inh)
O=C(NNS(=O)(=O)c1ccccc1)c1csc(-c2cccnc2)n1	none
CO/N=C(\Cn1ncc(N2CCOCC2)c(Br)c1=O)c1ccc(Cl)cc1	none
O=C(NN=Cc1ccc2c(c1)OCO2)c1ccncc1	none (no result: Cycloheximide cs, Shiga toxin inh, Sm TGR block)
CCc1ccc(NC(=O)c2ccc(F)c(S(=O)(=O)N3CCN(c4ccc(OC)cc4)CC3)c2)cc1	none (no result: Cycloheximide cs, Shiga toxin inh)
COc1ccc(CCNC(=O)CCc2c(C)nc3cc(-c4ccccc4OC)nn3c2C)c(OC)c1	none (no result: Cycloheximide cs, Shiga toxin inh)
O=C(NCCc1c[nH]c2ccccc12)c1ccc(Cl)cc1	Cycloheximide cs 48, Shiga toxin inh 127
O=C(NCc1ccccc1)c1ccc(OC2CSC2)cc1	Cycloheximide cs 12
COc1ccc(Cc2n[nH]c(=S)n2C)cc1Br	Sm TGR block 32µM
O=c1cc(-c2ccc(O)c(O)c2)oc2ccc3ccccc3c12	FMDV antiviral 6.31µM (no result: Cycloheximide cs, Shiga toxin inh)
O=C(N/N=C\c1cccc(OC(=O)c2ccco2)c1)c1ccc2c(c1)OCO2	Cycloheximide cs 32, Shiga toxin inh 50, FMDV antiviral inconclusive
O=C(NCc1ccccn1)Nc1cccc(Cl)c1Cl	Cycloheximide cs 59
O=C(CSc1nc2c([nH]c3ccccc32)c(=O)n1-c1ccc(F)cc1)N1CCCCCC1	none (no result: Cycloheximide cs, Shiga toxin inh)
